A549 tox – A549 cytotoxicity, counter-screen for Nrf2 inhibitors | 0.16% of 390,000 active | AID 504648 | Potency, µM (highest dose often 46 µM), for inactives: at the highest dose activity change, negative = cytotoxicity, most hits filed as inhibitors | A549 ARE-Fluc cells, CellTiter-Fluor viability, 18-24 h; note: % is set by controls: 0 for no effect and ±100 for the full control effect
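A549 ARE-Fluc cells in 5% FBS OPTI-MEM, 5000 cells/well, rested 2 h then exposed to compounds in concentration-response for 18-24 h at 37 °C. Viability by CellTiter-Fluor fluorescence (Ex 405/Em 525) after 30 min; luciferase luminescence (BugLite, 15 min, RT) read afterwards.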
Nrf2 block – inhibitors of Nrf2 signaling. A549 ARE-Fluc reporter, luciferase luminescence, 18-24 h. Potency, µM (doses to about 46 µM), for the others: at the highest dose activity change, negative = inhibition, most hits filed as inhibitors. 2.1% of 360,000 active; note: % is set by controls: 0 for no effect and ±100 for the full control effect; nearly all actives have a fitted effect of over 60% in size
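Concentration-response testing used A549 ARE_Fluc cells at 5000 cells/well. Following an 18-24 h compound incubation, viability was read by fluorescence (Ex 405/Em 525) and luciferase output by luminescence.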
Nrf2 activator – Nrf2 pathway activation; 0.31% of 410,000 active; AREc32 ARE-luciferase reporter (MCF7-derived line), luminescence, 24 h; Potency, µM (doses to about 46.1 µM), inactives show top-dose activation, usual class: activators; note: % of control where 0% means no effect; nearly all actives have a fitted effect of over 65% in size
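Nrf2 activation is followed as ARE-luciferase induction in the AREc32 line after one day of compound treatment; luminescence is read with Steady-Glo.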
HepG2 tox-1 – HepG2 cytotoxicity, counter-screen for TGF-b inhibitors; HepG2 CAGA-GFP viability, ATP luminescence, 18 h; Potency, µM (top dose mostly 46.1 µM), for inactives: at the highest dose activity change, negative = cytotoxicity, actives largely listed as cytotoxic; 0.76% of 410,000 active; AID 588856
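CellTiter-Glo luminescence gave cytotoxicity after 18 hours at 37 degrees C. The cells were HepG2 CAGA-GFP in 1% FBS DMEM, stimulated with 500 pg/mL TGF-beta after compound addition. %Activity was normalised to no-cell wells (complete cell-killing) and DMSO (no toxicity), and curves were fitted and classified.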
TGFb SMAD3 inh – inhibitors of TGF-b signaling | HepG2 CAGA-GFP TGF-b/SMAD3 reporter, GFP fluorescence, 18 h; TGF-beta stimulated, 500 pg/mL final | Potency, µM (doses to about 46.1 µM), for inactives: at the highest dose activity, negative = inhibition, most hits filed as inhibitors | 1.2% of 410,000 active; note: % is set by controls: 0 for no effect and ±100 for the full control effect; nearly all actives have a fitted effect of over 65% in size
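Using HEPG2 CAGA-GFP reporter cells at 1000 cells/well, we pinned test compounds, stimulated with recombinant TGF-beta (500 pg/mL final) and measured total well GFP after 18 h.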
TGFb confirm – TGF-b pathway inhibition, cherry-pick retest | shares compounds with TGFb SMAD3 inh | HepG2 CAGA-GFP TGF-b reporter, GFP fluorescence, 18 h; cells stimulated with TGF-beta, 500 pg/mL | Potency, µM (highest dose often 46.1 µM), for inactives: top-dose activity, negative = inhibition, actives largely listed as inhibitors | 63% of 1,600 active; note: % is set by controls: 0 for no effect and ±100 for the full control effect; nearly all actives have a fitted effect of over 65% in size
HepG2 tox-2 – HepG2 cytotoxicity, TGF-b inhibitor counterscreen; HepG2 CAGA-GFP viability, ATP luminescence, 18 h; cells stimulated with TGF-beta, 500 pg/mL; 27% of 1,600 active; Potency, µM (doses to about 46.1 µM), without a hit: at the top dose activity, negative = cytotoxicity, actives largely listed as inhibitors; shares compounds with TGFb SMAD3 inh; note: % is set by controls: 0 for no effect and ±100 for the full control effect; nearly all actives have a fitted effect of over 70% in size
CCL64 TGFb inh – TGF-b inhibition, CCL64 orthogonal assay; 41% of 1,600 active; CCL64 CAGA-GFP reporter, TGF-b stimulated, GFP fluorescence, 18 h; shares compounds with TGFb SMAD3 inh; AID 720536; Potency, µM (highest dose often 46.1 µM), without a hit: at the highest dose activity, negative = inhibition, most hits filed as inhibitors; note: nearly all actives have a fitted effect of over 65% in size
TGFb COP inh – TGF-b inhibition validated with COP promoter. shares compounds with TGFb SMAD3 inh. HepG2 COP-GFP TGF-b reporter, GFP fluorescence, 18 h; cells stimulated by added recombinant TGF-beta. Potency, µM (series often up to 46.1 µM), inactives show top-dose activity, negative = inhibition, actives largely listed as inhibitors. 3% of 1,600 active. AID 720537; note: nearly all actives have a fitted effect of over 70% in size
The depositor's hits bear a star; u = inconclusive; x = no result given; [ ] = another dose, or the depositor's remark. Most compounds without a hit are left out; they make up all but 3.6% or so of the library. Calls come from the whole dose curve; as a rule, active = well fitted curve in the direction sought with a large enough effect; inconclusive = small, poorly fitted or top-dose-only effect, or another doubt; inactive = no such curve, though single readings can be large; an effect the other way counts as inactive or inconclusive. Potency is the fitted concentration of half-maximal effect.

SMILES	A549 tox	Nrf2 block	Nrf2 activator	HepG2 tox-1	TGFb SMAD3 inh	TGFb confirm	HepG2 tox-2	CCL64 TGFb inh	TGFb COP inh
CCOc1ccccc1CNC(=O)c1ccc(Sc2ccc(Cl)cc2)c(NC(C)=O)c1	1.9%	-2.7%	-0.7%	-1.3%	u	u	-26.1%	u	-2.9%
Cc1cscc1-c1ccc(C(=O)Nc2c(C)cccc2C)o1	x	x	5.0%	-24.8%	14.1µM*	11.6µM*	-13.2%	-29.2%	17.0%
Cc1sc2ncnc(N3CCC(C(=O)N(C)CC(=O)Nc4ccc(Cl)c(C(F)(F)F)c4)CC3)c2c1C	u	10.3µM*	-0.5%	-7.8%	11.2µM*	5.17µM*	u	9.2µM*	59.4%
O=C(CCC(=O)N1CCSc2ccccc21)NCc1cccc(Cl)c1	4.7%	14.5%	-0.4%	-19.0%	u	u	-8.4%	6.9%	-1.4%
Cc1cccc(C)c1NC(=O)CCCSc1nnc(-c2ccc(F)cc2)n1-c1ccccc1	-15.9%	u	0.0%	-36.6%	7.94µM*	u	-24.8%	u	18.2%
S=C1NC2=C(CCCC2=C2SCCCS2)C(c2ccccc2)N1 (centres undefined)	13.6%	1.7%	16.9%	-4.1%	-10.8%	x	x	x	x
O=C(NCc1ccccc1)c1ccc2c(=O)[nH]c3c(C(=O)NCC4CCCO4)sc(=S)n3c2c1 (centres undefined)	-14.7%	u	0.1%	20.4%	-4.6%	x	x	x	x
NC(=S)NN=Cc1nccc2c(C(F)(F)F)cccc12	x	x	-5.0%	-39.1%	u	x	x	x	x
CCCc1cc(=O)n2[nH]cc(-c3ccc(Cl)cc3)c2n1	u	20.6µM*	-0.2%	11.2µM*	5.01µM*	25.9µM*	u	11.6µM*	86.6%
Cc1c(/C=N\NC(=O)C2COc3ccccc3O2)c2ccccc2n1C (centres undefined)	-11.6%	u	-0.2%[9.22 µM]	-2.0%	8.91µM*	5.8µM*	-13.4%	6.51µM*	-4.9%
COc1ccc(C(=O)CC(=O)C(=O)Nc2ccc(Cl)cc2)cc1	0.0%	6.3%	1.9%	-8.7%	19.8%	x	x	x	x
COC(=O)[C@@]1(Cc2ccc(OC)cc2)[C@H]2c3cc(C(=O)N(C)C)n(Cc4c(CO)[nH]cc(C)c4=O)c3C[C@H]2CN1C(=O)c1ccccc1	1.4%	9.6%	-0.6%	-0.5%	3.2%	x	x	x	x
C[C@H](NC(=O)c1nc[nH]c1C(=O)N[C@@H](Cc1ccccc1)C(=O)OCc1ccccc1)C(=O)OCc1ccccc1	-3.9%	0.7%	-0.9%	-32.4%	u	x	x	x	x
CCSCCc1nnc(NC(=O)Nc2cccc(C(F)(F)F)c2)s1	u	u	0.3%	-35.2%	4.47µM*	5.17µM*	u	7.31µM*	104.1%
COc1ccc(C(=O)NCCn2cc(SCC(=O)Nc3cccc(C)c3)c3ccccc32)cc1	-18.2%	u	1.0%	-2.9%	u	x	x	x	x
CCCS(=O)(=O)c1ccc(COC(=O)c2ccc(NC(C)=O)cc2)cc1	2.2%	-2.9%	-0.5%	-0.3%	u	1.1%	7.3%	1.7%	-13.7%
CCN(CC)S(=O)(=O)c1cc(NC(=O)CSc2nnc(N)s2)ccc1C	-3.4%	3.3%	-0.9%	-19.5%	-13.7%	x	x	x	x
COc1cccc2sc3ccc(C#CC4(O)CCCCC4)cc3c(=O)c12	-11.1%	u	6.7%	-42.5%	u	x	x	x	x
Cc1sc2ncnc(N3CCC(C(=O)N(C)CC(=O)Nc4cccc(F)c4)CC3)c2c1C	x	x	-5.2%	-19.0%	-17.6%	x	x	x	x
CCC(C)Nc1nc(-c2ccccn2)nc2ccccc12 (centres undefined)	u	u	-1.4%	-14.3%	u	14.6µM*	u	11.6µM*	71.6%
CC1CCN(C(=O)C2CCCN(S(=O)(=O)c3cccc4nsnc34)C2)CC1 (centres undefined)	-0.6%	-24.2%	-0.4%	-8.7%	-3.7%	x	x	x	x
COc1ccc(NC(=O)C(Cl)=C(Cl)Cl)cn1	-3.1%	-4.7%	u	4.0%	0.5%	x	x	x	x
COc1ccc(N2CC(O)(c3ccc(F)cc3)[N+]3=C2CCCC3)cc1 (centres undefined)	0.6%	3.1%	-0.4%	-27.3%	6.0%	x	x	x	x
COc1ccc(CNS(=O)(=O)c2c(C(=O)N3CCCCC3)c(C)n(C)c2C)cc1	-0.3%	-13.4%	-0.1%	0.8%	0.5%	x	x	x	x
COC(=O)c1ccc(/C=C2/SC(=S)N(CCCC(=O)Nc3ccccn3)C2=O)cc1	-18.9%	25.8%	0.3%	5.6%	-16.0%	x	x	x	x
SMILES	A549 tox	Nrf2 block	Nrf2 activator	HepG2 tox-1	TGFb SMAD3 inh	TGFb confirm	HepG2 tox-2	CCL64 TGFb inh	TGFb COP inh
CC(C)(C)c1ccc(Cn2nnc3c(=O)[nH]c(C4CCN(C(=O)c5ccco5)CC4)nc32)cc1	u	25.9µM*	2.8%	-20.2%	12.6µM*	18.4µM*	u	-20.6%	3.9%
N#CCCN(C(=O)COC(=O)c1cc(=O)[nH]c2ccccc12)c1ccccc1	1.0%	8.5%	3.3%	5.0%	0.0%	x	x	x	x
CC1(C)NS(=O)(=O)Oc2ccccc21	-2.3%	0.9%	-1.7%	2.6%	-3.9%	x	x	x	x
Cc1ccc(NC(=O)c2cc3c(s2)CCCC3)cc1S(=O)(=O)Nc1ccccc1Cl	-19.6%	7.31µM*	3.0%	-7.5%	10µM*	10.3µM*	u	u	56.4%
Cc1ccc(SCCNC(=O)c2ccc(C)c(S(=O)(=O)Nc3cccc(C)c3)c2)cc1	u	u	2.7%	-2.4%	12.6µM*	u	u	u	52.1%
C=CCn1c(COc2ccccc2F)nnc1SCC(=O)Nc1cc2oc3ccccc3c2cc1OC	u	u	4.3%	-8.9%	u	u	-25.8%	u	14.9%
O=C(C(=O)c1cc(Br)ccc1O)c1cc(Br)ccc1O	-9.6%	6.3%	6.7%	-34.7%	6.31µM*	6.51µM*	11.6µM*	4.61µM*	81.4%

Assay outcomes as filed in PubChem BioAssay.
